Laboratory results published in the supplement of paper PMC6555819.

The sequences below were run on PXR:RXRa (NR concentration 270 nM, RXRa partner concentration 90 nM) (assay: PBM binding z-score (relative to random genomic background probes); higher = stronger binding; sequences stand for … in GC…GCGATTGACAGCGTAGAATGAAGG).
How it was run: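 The probes on custom Agilent 4×180K protein-binding microarrays were double-stranded, with 34-nt variable regions bearing direct-repeat seeds, single-nucleotide variants, half-site ablations and random human genomic background sequences. Incubation lasted 1 h with ligand-free nuclear receptor dimers in PBS pH 7.4, 2% milk, 0.02% Triton X-100, 1 mM DTT, 0.2 mg/mL BSA and 0.4 mg/ml salmon testes DNA. Antibodies against each partner (one per run) detected bound dimers, and fluorescence scans were regression-normalized. Binding z-scores take the random background probes as reference.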

Going from CCTTCCGGGTCACGAGGTTATAGCACGACGAGCG to TCTGCTAAGTCAACGATGGTCAGCTAATCTGCTA, the PBM binding z-score falls from 4.81 to -0.538.

Compared with TGAATGAGGTTATAAGATCAGAGAACGTTGCAAA, CCTGCTAGGTCAATGCTCAGCTAAAGCAGCTCGC is lower in PBM binding z-score: 0.687 for the first, 0.498 for the second.

Going from TCATATAGGTAATACAGGTGAAAGTCGGCATCTA to CCGACTGGGGCAAAGGTTACCCTACTCAGTACGA, the PBM binding z-score rises from 0.888 to 1.9.

Going from AATACAGGGTCATCGTAGGCCAGAATACGCACAG to TCTCGGAGGACGCGAAAGGTCAGAGCTCGACATC, the PBM binding z-score falls from 4.6 to 3.7.

First: TCTGCTAGGGCAACGATGGTCAGCTAATCTGCTA
Second: CCTTACGGGTCACTCCAGGTTATAGCTTCGGAGT
The PBM binding z-score of the first is lower: -0.375 for the first, 4.98 for the second.

First: TCTAGCAGGCCAGAGTGTCACTCAAGAGGTACGG
Second: CCTTACGGGTCACTGACAGGTTACAGCATTTGGA
The PBM binding z-score of the first is lower: -0.229 for the first, 3.59 for the second.

Going from ATATGTAGGTTAGCTGGGGTCAGTCAGACTAGGC to CCTACTGGGCCTAAAAGGTCATTGATGCCGATAA, the PBM binding z-score falls from 5.06 to 4.85.

First: CCTAGTTGGTCAAGGTTACACACGCTATAGGTAC
Second: ATCGAAAGGTCGACGAGGTGAGTTTACACCGTTT
The PBM binding z-score of the first is lower: 1.19 for the first, 3.35 for the second.

First: TCGCCTAGGTCATTGGGCCAGTATAGTACGCATC
Second: CCTTACGGGTCAAGGTTAGAGCACGGGTGGTACG
The PBM binding z-score of the first is lower: 1.74 for the first, 3.08 for the second.

First: TAGCCTAGGTCAATCAGGGGCCAGTATAGAAAGC
Second: TCCTATAGGTAAAAGGTGAAAGTCGGTGTGGTAA
The PBM binding z-score of the first is higher: 2.04 for the first, 1.66 for the second.

First: ATATGGAGGTTACATCCGGGTCATTCAGGCTATG
Second: TATACAGGGTCAAATGCCAGAGTACGAATGTCGA
The PBM binding z-score of the first is higher: 4.57 for the first, 4.3 for the second.

Compared with TGAATGAGGTTAAAAGATCAGGGAACGTTGCAAA, TCTATTGGTTGATTAGGGCAACCGAAACAGCGGA is lower in PBM binding z-score: 1.26 for the first, 0.573 for the second.

First: CCTTACGGGTCATGGTTATAGCACGGGTGGTACG
Second: CCTAGTTGGTCAGGAGTTCACACACCGGATATGA
The PBM binding z-score of the first is lower: 2.96 for the first, 3.66 for the second.

Compared with AATACAGGGTCTCTAGGCCAGAGTAGGTACGAAT, ACTAGCAGGCCTAGGGTCACTCAAGATTAGTCCG is higher in PBM binding z-score: -0.522 for the first, 2.65 for the second.

First: TCTATTAGTTGATTAGGGCCACCGAAACAGCGGA
Second: ACTAGTTGGTCAGGTGAGGTCACACACAATTCGG
The PBM binding z-score of the first is lower: 0.517 for the first, 5.46 for the second.

First: ATACCAAGGTGATCGTGAGGTAGTTGATACTAAC
Second: CCTAGTTGGTCAAGGTCAAACACGCTATAGGTAC
The PBM binding z-score of the first is lower: -0.117 for the first, 4.48 for the second.

Going from TAGCCTAGGTCAGATCGGGCTAGTATACGCTATA to TAGCCTAGGTGATTCAGGGGCCAGTATAGAAAGC, the PBM binding z-score falls from 0.63 to -0.295.

Going from TCATATAGGTAACTGCTAGGTGAAAGTCCGATCT to TCAGACAGGTTAAGGTAACTCAGGTACGCAGTCG, the PBM binding z-score rises from 0.43 to 1.1.

First: TCTCGGAGGACACGAAAGTCAGAGCTTTCCAGAG
Second: AATCCAGGGTCACTAGGCCAGAGTAGGTACGAAT
The PBM binding z-score of the first is lower: -0.408 for the first, 3.49 for the second.

First: CGAACGAGCGCATGAGTTGATAGCAAATGCCGAT
Second: GTACAAAGGTGAATAGGTCGTTGATGAGTAGGCG
The PBM binding z-score of the first is lower: -0.509 for the first, 2.15 for the second.
